# Test results from PubChem BioAssay.
# The source made the active and inactive calls.
# Key:
# [1] = test system: Human papillomavirus type 1a protein E7 (residues 44-93); assay: small molecules binding HPV E7 44-93 – biochemical, small-molecule microarray, residues 44-93, 635 nm fluorescence, primary screen (AID 1108); conditions: fluorescence 635 nm, higher = more signal;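 note: E7 fragment applied at 1 µg/mL in TBST for 1 h at 4 C; score combines spot fluorescence with its signal to noise ratio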
# [2] = hepatitis C replication reporter changes, two-sided – Huh7 cells, luciferase reporter, HCV replication inhibitor project, primary screen (AID 1109); conditions: Huh7 HCV replicon luciferase reporter, 48 h; higher = more signal;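 note: huh7 hepatoma cells harbouring a luciferase neomycin HCV replicon reporter; luciferase luminescence as measure of HCV replicon replication; test concentration not given here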
# [3] = biological target: Left-right determination factor 2 (Homo sapiens) (UniProt O00292); assay: small molecules binding LEFTY2 protein – biochemical, small-molecule microarray, 635 nm fluorescence scan, primary screen (AID 1110); conditions: higher = more signal
# [4] = biological target: Calmodulin-1 (Homo sapiens) (UniProt P0DP23); assay: small molecules binding calmodulin-1 with EGTA – biochemical, small-molecule microarray, Cy5-labelled CALM1, profiling panel (AID 1111); conditions: Cy5-CALM1 binding fluorescence, higher = more signal;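 note: labelled calmodulin applied in Tris saline Tween buffer holding calcium plus EGTA and DTT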
# [5] = biological target: Calmodulin-1 (Homo sapiens) (UniProt P0DP23); assay: small molecules binding Ca-loaded calmodulin-1 – biochemical, small-molecule microarray, Cy5-labelled CALM1, plus calcium, artefact control for SMM control-protein annotation, profiling panel (AID 1112); conditions: Cy5-CALM1 binding fluorescence, higher = more signal;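 note: score merges spot fluorescence with signal to noise from triplicate slides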
# [6] = probe aWnt5a binding to arrayed compounds – biochemical, biotinylated probe, 635/667 nm fluorescence, primary screen (AID 1113); conditions: small-molecule microarray, higher = more signal;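 note: score merges 667 nm fluorescence intensity with signal-to-noise per printed feature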
# [7] = probe aShh binding to arrayed compounds – biochemical, biotinylated probe, 635/667 nm fluorescence, primary screen (AID 1114); conditions: small-molecule microarray, higher = more signal;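 note: probe is biotin-labelled aShh protein from a stem cell growth factor screen; measures binding of labelled protein to compounds printed on the slide; score merges feature fluorescence at 667 nm with signal-to-noise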
# [8] = probe aNog binding to arrayed compounds – biochemical, biotinylated probe, 635/667 nm fluorescence, primary screen (AID 1115); conditions: small-molecule microarray, higher = more signal;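 note: probe is biotinylated aNog protein used at 0.15 µg/mL for 1 h at 4 C; z-score combines 667 nm fluorescence of each spot with its signal to noise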
# [9] = biological target: Torsin-1A-interacting protein 1 (Homo sapiens) (UniProt Q5JTV8); assay: compound microarray binding of lysate hLAP1 – cell lysate, small-molecule microarray, COS7 lysate, 635/667 nm fluorescence, primary screen (AID 1116); conditions: 635 nm fluorescence, higher = more signal
# [10] = biological target: Alpha-bungarotoxin (Bungarus multicinctus) (UniProt P60615); assay: compounds binding labelled alpha-BTX control protein – biochemical, small-molecule microarray, Alexa647 label, 635/667 nm fluorescence, artefact control for SMM control protein annotation, profiling panel (AID 1117); conditions: alpha-BTX-A647 binding fluorescence, higher = more signal
# Albumin (Bos taurus) = Albumin (Bos taurus) (UniProt P02769); assay: compounds binding labelled BSA control protein – biochemical, small-molecule microarray, Alexa647 label, 635/667 nm fluorescence, artefact control for SMM control protein annotation, profiling panel (AID 1118); conditions: BSA-A647 binding, fluorescence 635 nm, higher = more signal;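 note: score merges 667 nm emission intensity and signal-to-noise per printed compound spot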
# [11] = probe aXIP binding to arrayed compounds – biochemical, NeuroSMM set, 635/667 nm fluorescence, primary screen (AID 1119); conditions: small-molecule microarray, higher = more signal, called active from +8 up or from −8 down;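 note: probe is the protein aXip251-270 applied at 1 µg/mL to compound-printed slides; binding of probe to printed compounds measured as 667 nm fluorescence plus signal to noise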
# [12] = probe aNOTCH3 binding on compound microarray – biochemical, small-molecule microarray, 635/667 nm fluorescence, primary screen (AID 1120); conditions: higher = more signal;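 note: probe is a biotin-tagged antibody raised against NOTCH3 rather than NOTCH3 protein; score merges spot fluorescence near 667 nm with spot signal to noise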
# [13] = probe aNOTCH2 binding on compound microarray – biochemical, small-molecule microarray, 635/667 nm fluorescence, primary screen (AID 1121); conditions: higher = more signal;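 note: score merges feature fluorescence read at 667 nm with its signal to noise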
# [14] = biological target: Carbonic anhydrase 2 (Homo sapiens) (UniProt P00918); assay: compounds binding carbonic anhydrase 2 – biochemical, small-molecule microarray, Alexa647-labelled CAII, profiling panel (AID 1122); conditions: CAII-A647 binding fluorescence, higher = more signal
# [15] = COS7 lysate on small-molecule microarray, probe aHis, 635 nm (AID 1123); conditions: COS7 cell lysate, fluorescence, higher = more signal;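 note: z-score combines 667nm fluorescence intensity with signal-to-noise per printed compound spot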
# [16] = probe aLAP1 signal on lysate-treated microarray – cell lysate, small-molecule microarray, COS7 lysate, primary screen (AID 1124); conditions: probe aLAP1, fluorescence, higher = more signal;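 note: lysate comes from COS7 cells expressing LAP1 and is applied at 0.3 µg/mL; score merges spot fluorescence near 667 nm with signal-to-noise over triplicate slides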
# Sam68 (KHDRBS1) = assay: compounds binding KHDRBS1 protein – biochemical, small-molecule microarray, 635 nm fluorescence, primary screen (AID 1125); conditions: higher = more signal;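 note: score merges 667 nm channel intensity with signal to noise over triplicate slides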
# [17] = test system: Chordin-like protein 2 (CHRDL2); assay: compounds binding chordin-like 2 – biochemical, small-molecule microarray, 635 nm fluorescence, primary screen (AID 1126); conditions: fluorescence 635 nm, higher = more signal;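 note: printed compound slides probed with Chrdl2 protein at 4 µg/mL for 1 h at 4 C; score merges 667 nm emission intensity with signal to noise over three replicate slides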
# [18] = biological target: Concanavalin-A (Canavalia ensiformis) (UniProt P02866); assay: compounds binding concanavalin A lectin – biochemical, small-molecule microarray, Alexa647 label, 635 nm, artefact control for SMM control protein annotation, primary screen (AID 1127); conditions: ConA-A647 binding fluorescence, higher = more signal;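 note: z combines 667 nm emission intensity with signal-to-noise across three replicate slides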
# Concanavalin-A (Canavalia ensiformis), sequence (P02866 whole entry, looked up): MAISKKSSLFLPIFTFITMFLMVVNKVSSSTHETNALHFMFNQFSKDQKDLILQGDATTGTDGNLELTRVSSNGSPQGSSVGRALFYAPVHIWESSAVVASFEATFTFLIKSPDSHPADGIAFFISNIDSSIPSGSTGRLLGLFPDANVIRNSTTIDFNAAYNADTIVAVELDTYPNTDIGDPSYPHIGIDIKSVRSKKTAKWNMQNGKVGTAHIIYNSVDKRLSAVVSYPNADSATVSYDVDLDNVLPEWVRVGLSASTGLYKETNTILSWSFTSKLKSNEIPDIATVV
# Left-right determination factor 2 (Homo sapiens), sequence (O00292 whole entry, looked up): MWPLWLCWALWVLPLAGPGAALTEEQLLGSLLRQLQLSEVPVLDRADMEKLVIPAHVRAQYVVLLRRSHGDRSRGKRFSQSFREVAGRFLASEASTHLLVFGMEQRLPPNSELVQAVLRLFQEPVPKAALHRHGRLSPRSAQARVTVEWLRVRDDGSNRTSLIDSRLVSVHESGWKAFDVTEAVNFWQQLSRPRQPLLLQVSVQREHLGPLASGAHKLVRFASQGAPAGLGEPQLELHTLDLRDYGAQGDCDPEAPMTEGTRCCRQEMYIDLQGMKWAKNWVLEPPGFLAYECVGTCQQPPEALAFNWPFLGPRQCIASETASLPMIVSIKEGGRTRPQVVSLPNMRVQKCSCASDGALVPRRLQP
# Albumin (Bos taurus), sequence (P02769 whole entry, looked up): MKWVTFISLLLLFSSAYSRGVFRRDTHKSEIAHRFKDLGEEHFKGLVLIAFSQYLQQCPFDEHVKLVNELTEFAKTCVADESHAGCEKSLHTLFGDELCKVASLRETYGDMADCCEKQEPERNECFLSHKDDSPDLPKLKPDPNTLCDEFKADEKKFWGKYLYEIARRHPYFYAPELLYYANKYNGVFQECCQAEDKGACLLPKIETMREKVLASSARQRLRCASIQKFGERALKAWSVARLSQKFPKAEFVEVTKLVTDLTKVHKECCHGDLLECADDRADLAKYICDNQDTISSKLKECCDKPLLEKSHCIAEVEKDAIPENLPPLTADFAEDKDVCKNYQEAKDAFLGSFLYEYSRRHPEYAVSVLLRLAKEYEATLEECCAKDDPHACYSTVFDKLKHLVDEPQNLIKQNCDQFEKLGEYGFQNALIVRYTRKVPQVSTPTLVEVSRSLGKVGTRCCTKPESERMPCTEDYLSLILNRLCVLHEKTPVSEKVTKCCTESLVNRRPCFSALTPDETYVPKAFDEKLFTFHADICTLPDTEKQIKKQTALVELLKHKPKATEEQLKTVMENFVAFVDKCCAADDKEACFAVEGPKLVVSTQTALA
# Alpha-bungarotoxin (Bungarus multicinctus), sequence (P60615 whole entry, looked up): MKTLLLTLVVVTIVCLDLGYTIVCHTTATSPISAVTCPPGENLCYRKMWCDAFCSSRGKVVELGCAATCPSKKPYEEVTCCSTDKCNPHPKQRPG
# Torsin-1A-interacting protein 1 (Homo sapiens), sequence (Q5JTV8 whole entry, looked up): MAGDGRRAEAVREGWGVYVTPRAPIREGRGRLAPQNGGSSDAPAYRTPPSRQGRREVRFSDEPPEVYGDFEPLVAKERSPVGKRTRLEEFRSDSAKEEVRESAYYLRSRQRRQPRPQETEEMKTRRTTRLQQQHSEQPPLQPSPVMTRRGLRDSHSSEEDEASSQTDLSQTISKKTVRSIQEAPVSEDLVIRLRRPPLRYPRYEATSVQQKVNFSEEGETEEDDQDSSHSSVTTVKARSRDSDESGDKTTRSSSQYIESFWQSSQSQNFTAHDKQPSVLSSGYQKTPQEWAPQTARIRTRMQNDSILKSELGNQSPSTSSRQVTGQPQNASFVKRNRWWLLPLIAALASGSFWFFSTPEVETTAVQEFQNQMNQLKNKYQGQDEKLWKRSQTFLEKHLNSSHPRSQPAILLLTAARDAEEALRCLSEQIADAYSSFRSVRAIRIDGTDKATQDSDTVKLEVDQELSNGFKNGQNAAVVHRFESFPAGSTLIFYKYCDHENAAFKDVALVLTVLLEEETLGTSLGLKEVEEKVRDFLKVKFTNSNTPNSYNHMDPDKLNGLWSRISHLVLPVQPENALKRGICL
SMILES,composite z-score [1],z-score [2],composite z-score [3],composite z-score [4],composite z-score [5],composite z-score [6],composite z-score [7],composite z-score [8],composite z-score [9],composite z-score [10],composite z-score (Albumin (Bos taurus)),composite Z-score [11],composite z-score [12],composite z-score [13],composite z-score [14],composite z-score [15],composite z-score [16],composite z-score (Sam68 (KHDRBS1)),composite z-score [17],composite z-score [18]
CC(C)N1C(=O)C[C@@](C(=O)NCCCN(C)C)(c2ccc([N+](=O)[O-])cc2)[C@H]1c1ccc(CO)cc1,-0.218,-0.581,-0.438,-0.194,-0.774,-0.113,0.0062,-0.141,0.0945,0.942,-0.0399,0.183 (inactive),0.0628,-0.0698,0.573,-0.185,0.0653,-0.579,-0.0507,-0.158
COCCOC(=O)N1C(=O)[C@@]2(c3ccccc31)[C@H](C(=O)N1CCN(c3ncccn3)CC1)[C@H]1C(=O)O[C@H](c3ccccc3)[C@H](c3ccccc3)N1[C@@H]2c1ccc(O)cc1,0.97,-1.57,0.256,0.949,0.166,-0.0735,0.191,0.893,0.482,1.72,0.303,-0.197 (inactive),-0.273,-0.237,0.597,1.15,0.421,1.02,0.271,1.1
COCCOC(=O)N1C(=O)[C@@]2(c3cc(C#CCNC(N)=O)ccc31)[C@H](C(=O)N1CCc3cc(OC)c(OC)cc3C1)[C@H]1C(=O)O[C@H](c3ccccc3)[C@H](c3ccccc3)N1[C@@H]2c1ccccc1OCCO,0.843,-1.03,0.76,1.29,0.582,-0.0786,-0.305,0.39,1.03,1.85,0.577,-0.0476 (inactive),0.123,-0.126,0.577,1.33,0.383,1.29,0.855,0.794
CO[C@H]1O[C@H](CO)[C@@H](OC(=O)Nc2ccc3c(c2)OCO3)[C@H](OC(=O)c2cc3ccccc3[nH]2)[C@H]1OC(=O)c1cc2ccccc2[nH]1,-0.343,-1.99,0.117,-0.418,-0.83,-0.168,-0.0709,-0.315,0.0724,0.279,0.429,0.993 (inactive),-0.0932,-0.0875,0.402,-0.0481,0.0757,0.12,0.725,-0.391
[N-]=[N+]=NCc1ccccc1C[C@@]1(C(=O)N2CCCCC2)N=C(c2ccc(OCCCO)cc2)O[C@@H]1c1ccccc1,0.785,-3.35,-1.01,1.28,0.958,0.0141,-0.325,0.46,2.15,1,0.901,0.269 (inactive),-0.102,-0.299,0.606,1.28,-0.0762,1.07,-1.27,0.64
O=C1NC(=O)C2C1C=CC(C(O)CCc1ccccc1)N2Nc1ccc(Cl)cc1Cl (stereo not given),-0.72,-0.271,-0.448,1.54,0.819,0.539,-0.0571,1.04,1.97,2.65,0.709,0.118 (inactive),-0.142,0.345,0.79,2.25,0.925,0.969,-1.3,-0.0165
CO[C@]12C=C(Br)[C@@H](C[C@@H]1c1cccc(C)c1)[C@@]1(CO1)C2=O,0.194,-3.39,0.334,-0.426,-0.83,-0.247,-0.2,-0.0852,-0.373,-0.157,0.223,0.379 (inactive),-0.0311,-0.132,0.354,0.288,-0.071,0.189,0.306,0.123
COc1ccc(CCN2C(=O)[C@@]3(Cc4ccccc42)c2ccccc2C(=O)N(Cc2ccccc2OC)[C@H]3c2ccc(CO)cc2)cc1,-0.131,-0.601,-1.03,0.0678,0.466,-0.1,-0.155,0.898,-0.119,-0.749,0.282,-0.0127 (inactive),-0.177,-0.0785,0.162,0.215,-0.778,-0.232,-0.761,-0.516
COc1cc(OC)c(C(O)C2C=CC3C(=O)N(C)C(=O)C3N2NC(=O)OC(C)(C)C)cc1Br (stereo not given),1.45,-0.706,0.469,1.74,0.767,0.302,0.551,1.71,1.26,1.85,0.881,0.182 (inactive),0.398,0.354,0.584,3.05,0.91,1.3,-0.251,1.09
O=C1OCC=C[C@H]2OC34C=CCN(Cc5ccccc5)C(=O)[C@H]3N(CCCCCCO)C(=O)[C@@H]4[C@@H]12 (stereo not given in full),-1.08,0.141,-1.19,-0.274,0.466,-0.161,-0.0396,-0.302,2.46,-0.367,0.4,0.604 (inactive),-0.302,-0.162,0.914,0.0976,1.31,-0.398,-0.694,-0.159
OCC1CC(c2ccccc2)=NO1 (stereo not given),-1.07,0.381,0.43,-0.759,-0.445,-0.0084,-0.248,0.21,0.19,-0.0251,-0.558,-0.228 (inactive),-0.185,-0.124,-0.179,-0.53,-0.437,-0.424,0.843,-0.36
COC(=O)[C@@]1(Cc2ccc(OC)cc2)[C@H]2c3cc(C(=O)N4CCCC4)n(Cc4cccc5ccccc45)c3C[C@H]2CN1C(=O)c1ccccc1,0.764,-0.356,-0.58,1.38,0.498,0.0913,0.521,1.95,1.3,0.716,1.02,-0.115 (inactive),0.137,0.377,0.757,2.55,0.592,0.462,-0.133,0.686
